“And” between values parts separate entries of the source, which are not always exact repeats. Identical values can stand only once. The whole screen tested about 190,000 compounds, of which about 6,900 (3.6%) were called active. Many of the other results were omitted from the sample, so actives are more common in it than they were. A number with no mark means an inactive call. Rule as the data show it: active = inhibition above about 50%; inactive = the rest.

The target of this experiment is Huntingtin (Homo sapiens) (UniProt P42858). In words: mutant huntingtin-calmodulin interaction inhibitors – biochemical, AlphaScreen, primary screen (AID 1671202).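 Also: 0% = both proteins with DMSO and 100% = one protein alone.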 The note with it: AlphaScreen His-mHTT/GST-CaM binding, luminescence; at 15 µM, active compounds read high.
Huntingtin (Homo sapiens), sequence (P42858 whole entry, looked up, stated change not applied): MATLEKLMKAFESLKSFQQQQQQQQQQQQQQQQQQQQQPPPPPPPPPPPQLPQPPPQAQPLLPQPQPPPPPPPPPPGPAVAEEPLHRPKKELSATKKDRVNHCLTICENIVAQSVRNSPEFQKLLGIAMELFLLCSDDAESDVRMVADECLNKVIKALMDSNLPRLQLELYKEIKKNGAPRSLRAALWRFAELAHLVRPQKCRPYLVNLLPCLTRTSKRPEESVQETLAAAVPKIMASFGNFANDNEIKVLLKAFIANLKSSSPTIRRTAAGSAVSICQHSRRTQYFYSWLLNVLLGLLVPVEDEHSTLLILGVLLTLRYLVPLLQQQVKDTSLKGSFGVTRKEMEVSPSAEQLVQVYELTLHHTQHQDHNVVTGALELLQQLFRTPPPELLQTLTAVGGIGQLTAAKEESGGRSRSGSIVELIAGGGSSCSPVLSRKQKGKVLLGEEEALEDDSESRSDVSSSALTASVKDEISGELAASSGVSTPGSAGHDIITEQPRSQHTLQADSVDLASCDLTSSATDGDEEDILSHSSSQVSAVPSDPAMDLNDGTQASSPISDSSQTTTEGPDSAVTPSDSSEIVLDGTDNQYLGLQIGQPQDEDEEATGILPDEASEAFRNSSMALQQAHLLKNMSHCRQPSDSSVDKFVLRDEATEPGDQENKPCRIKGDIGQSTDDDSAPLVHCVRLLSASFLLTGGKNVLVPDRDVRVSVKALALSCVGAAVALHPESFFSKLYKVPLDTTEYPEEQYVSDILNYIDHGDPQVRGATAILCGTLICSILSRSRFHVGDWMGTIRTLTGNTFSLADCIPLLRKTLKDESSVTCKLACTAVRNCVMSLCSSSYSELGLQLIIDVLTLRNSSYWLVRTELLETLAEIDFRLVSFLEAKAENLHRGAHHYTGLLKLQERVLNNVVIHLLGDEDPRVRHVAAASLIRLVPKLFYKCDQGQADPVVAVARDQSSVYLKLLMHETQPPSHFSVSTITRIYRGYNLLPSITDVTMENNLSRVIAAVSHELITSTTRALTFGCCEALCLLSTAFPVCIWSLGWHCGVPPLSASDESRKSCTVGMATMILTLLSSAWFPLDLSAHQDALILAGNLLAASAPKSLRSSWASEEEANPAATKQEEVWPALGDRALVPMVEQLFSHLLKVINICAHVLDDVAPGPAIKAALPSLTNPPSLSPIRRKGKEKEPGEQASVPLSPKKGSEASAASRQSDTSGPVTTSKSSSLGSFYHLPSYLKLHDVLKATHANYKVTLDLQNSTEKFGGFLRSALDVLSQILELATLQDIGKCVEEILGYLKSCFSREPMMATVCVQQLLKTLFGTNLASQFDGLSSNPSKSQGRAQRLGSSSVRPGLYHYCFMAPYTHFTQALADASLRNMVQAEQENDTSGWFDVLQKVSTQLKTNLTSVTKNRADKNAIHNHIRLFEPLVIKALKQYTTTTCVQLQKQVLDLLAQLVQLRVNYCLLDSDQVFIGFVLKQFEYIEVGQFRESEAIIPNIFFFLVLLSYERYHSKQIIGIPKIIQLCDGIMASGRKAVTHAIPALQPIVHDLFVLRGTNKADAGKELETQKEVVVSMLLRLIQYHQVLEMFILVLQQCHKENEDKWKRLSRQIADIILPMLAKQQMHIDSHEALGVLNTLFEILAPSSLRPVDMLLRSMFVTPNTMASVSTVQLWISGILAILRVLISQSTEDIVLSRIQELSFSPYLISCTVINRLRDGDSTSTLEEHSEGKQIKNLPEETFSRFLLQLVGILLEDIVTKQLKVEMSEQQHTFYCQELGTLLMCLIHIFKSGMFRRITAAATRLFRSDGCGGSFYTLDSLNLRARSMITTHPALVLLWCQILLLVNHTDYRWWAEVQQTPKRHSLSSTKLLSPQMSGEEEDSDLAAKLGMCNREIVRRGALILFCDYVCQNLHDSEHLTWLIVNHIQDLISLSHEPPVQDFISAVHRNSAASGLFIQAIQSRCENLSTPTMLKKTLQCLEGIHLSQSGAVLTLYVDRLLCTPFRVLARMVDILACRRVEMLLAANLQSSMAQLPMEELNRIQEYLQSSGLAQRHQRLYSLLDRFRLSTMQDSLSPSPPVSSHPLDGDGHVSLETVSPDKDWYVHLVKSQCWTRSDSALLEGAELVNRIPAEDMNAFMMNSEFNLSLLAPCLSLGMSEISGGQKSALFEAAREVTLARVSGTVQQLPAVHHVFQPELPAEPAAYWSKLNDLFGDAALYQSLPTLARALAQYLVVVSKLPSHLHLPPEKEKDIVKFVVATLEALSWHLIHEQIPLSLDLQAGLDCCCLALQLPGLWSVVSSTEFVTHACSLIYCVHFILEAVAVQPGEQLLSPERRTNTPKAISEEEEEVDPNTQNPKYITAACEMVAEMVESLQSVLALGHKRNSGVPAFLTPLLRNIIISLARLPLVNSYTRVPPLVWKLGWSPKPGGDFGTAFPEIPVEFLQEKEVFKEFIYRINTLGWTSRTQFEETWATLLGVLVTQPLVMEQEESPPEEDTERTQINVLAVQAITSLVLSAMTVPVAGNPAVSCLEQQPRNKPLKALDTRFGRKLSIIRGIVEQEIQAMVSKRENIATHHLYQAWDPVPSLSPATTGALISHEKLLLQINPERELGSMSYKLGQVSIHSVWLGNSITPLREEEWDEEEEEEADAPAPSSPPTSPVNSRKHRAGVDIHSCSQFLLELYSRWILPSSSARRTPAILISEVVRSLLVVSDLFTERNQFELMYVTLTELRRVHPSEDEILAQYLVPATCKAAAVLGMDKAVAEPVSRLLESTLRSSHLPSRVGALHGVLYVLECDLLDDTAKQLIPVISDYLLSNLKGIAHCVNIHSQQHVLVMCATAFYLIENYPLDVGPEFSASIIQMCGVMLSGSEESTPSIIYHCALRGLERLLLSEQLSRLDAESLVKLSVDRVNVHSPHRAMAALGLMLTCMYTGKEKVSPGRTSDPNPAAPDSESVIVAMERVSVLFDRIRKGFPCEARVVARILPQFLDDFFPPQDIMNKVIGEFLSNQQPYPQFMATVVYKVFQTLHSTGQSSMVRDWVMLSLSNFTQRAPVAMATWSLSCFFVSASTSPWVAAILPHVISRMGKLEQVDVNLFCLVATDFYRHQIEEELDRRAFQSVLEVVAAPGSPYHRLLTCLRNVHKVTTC
For `CN1CCCc2cc(C(CNC(=O)c3ccccc3Cl)N3CCOCC3)ccc21` (stereo not drawn), the inhibition (as a rule, the relative decrease from the control value, in per cent) was 19.8%.
For the molecule `CN(C)c1ccc(CN2CCc3nc(N4CCN(c5ccccc5F)CC4)ncc3C2)cc1`, the inhibition is 39.9%.
Regarding `COCCN1C(=O)c2ccccc2C(C(=O)NCC2CCCO2)C1c1ccc(F)cc1` (stereo not drawn), the inhibition is 0%.
Turning to `Cc1cccc(-n2nc3c(c2NC(=O)C2CC2)CSC3)c1C`, the inhibition is 8%.
As for `CC1CCN(CCNC(=O)CN2C(=O)C3CCCN3C(=O)c3ccc(F)cc32)CC1` (stereo not drawn), the inhibition is 1.11%.
The figure for `COc1ccc([N+](=O)[O-])cc1C1=N/C(=C/c2cccc(F)c2)C(=O)O1` is -5%; for `CC(=O)N(C)CC(=O)N1N=C(c2cccs2)CC1c1ccccc1Cl` (stereo not drawn) it is 1.2%; for `Cc1cc2c(N3CCC(C(=O)Nc4cccc(C(F)(F)F)c4)CC3)nccc2s1` it is 80.9% (active).
In the case of `COc1ccc(-c2cc3nc4c(c(=O)n3[nH]2)CN(C(=O)c2ccc(C)nc2)CC4)cc1`, the inhibition is 1.93%.
For `CSc1cccc(NC(=O)c2ncn[nH]2)c1`, the inhibition was 0.6%.
The figure for `Cc1ccc(NC(=O)C2CCc3sc(C(=O)N(C)C)cc3C2)cc1Cl` (stereo not drawn) is 5.44%; for `CC(=O)Nc1nonc1N1C(=N)S/C(=C\c2ccc(-c3cccc(F)c3)o2)C1=O` it is 57% (active); for `CCOc1ccc(-c2nn(C)c(C)c2Oc2ccccc2)c(O)c1` it is -3.5%.
In the case of `COc1cccc(N2CCN(C(=O)c3cccs3)C(C)C2=O)c1` (stereo not drawn), the inhibition is -6.9%.
The figure for `CN(C)c1ccc(C(O)(c2ccccc2)c2ccccc2)cc1` is 76% (active).
Next, `O=C(Nc1ccc(N2CCCCC2)nc1)C1CC1`: -1%; `Clc1ccc(C2=CC(c3ccccc3)n3ncnc3N2)cc1` (stereo not drawn): 1% and -2.22%; `CCOC(=O)c1c(NC(=O)c2ccc([N+](=O)[O-])s2)sc2c1CCCC2`: -0.8%.
Next, `CCCCN(C)C(=O)C1CCCN(c2ncccc2-c2noc(C3CCC3)n2)C1` (stereo not drawn): 23.9%; `CCc1ccc(CNC(=O)C2CC(=O)N(c3ccc4c(c3)CCN4C(C)=O)C2)cc1` (stereo not drawn): -4.01%; `CN(C)Cc1c(O)ccc2c1OC(=Cc1cccs1)C2=O`: 1.1%.
Consider `Cc1cc2c(cc1C)NC(c1ccc(Cl)s1)C1=C(CC(C)(C)CC1=O)N2` (stereo not drawn), for which the inhibition is 51% (active).
As to `O=C(NCc1ccco1)N1CCC2(CC1)Nc1ccccc1-n1cccc12`, the inhibition is 67.5% (active).
Next, `COc1cc2c(-c3ccccc3)c(C)oc2cc1CN1CCN(c2ncccn2)CC1`: 62.2% (active); `COc1ccc(-c2nnc(N3CCC(C(=O)NCc4cccc(OC)c4)CC3)o2)cc1`: 21%; `O=C(NCCN1CCOCC1)Nc1cccc(Cl)c1`: -4%.
The figure for `Cc1ccc2cc3cc(C(=O)N(C)c4ccc(Br)cc4)oc3nc2c1` is -8%; for `Cc1ccc2nc(NCc3ccccc3)c(C=Nc3ccccc3)c(=O)n2c1` it is 6%.
The figure for `COc1cc(CN2CCN(Cc3cc(OC)c(OC)cc3OC)CC2)cc(OC)c1` is 7.3%; for `Cc1ccc(-c2ccc(CN3C(C(C)C)C(=O)N(Cc4cn(CCC5OCCCO5)nn4)CCS3(=O)=O)cc2)cc1` (stereo not drawn) it is 19%.
As to `CCOc1cc(-c2ccc(O)c(OC)c2)cc(=O)c2c(C)oc(C)c12`, the inhibition is 51% (active).
For the molecule `COc1cccc(C2CC(c3cccc(Cl)c3)n3nc(N)nc3N2)c1` (stereo not drawn), the inhibition is 30.3%.
For `Cc1ccc(C)c(C(O)=C2C(=O)C(=O)N(CCCN3CCOCC3)C2c2ccncc2)c1` (stereo not drawn), the inhibition was -2.8%.
Turning to `COc1ccc2nc3sc(C(=O)N(C)c4cccc(C)c4)cc3cc2c1`, the inhibition is 5%.
Turning to `O=C1CSC(c2ccccc2[N+](=O)[O-])N1c1ccc(Oc2ccccc2)cc1` (stereo not drawn), the inhibition is 59% (active).
Consider `O=C(Nc1ccccc1O)c1ncn[nH]1`, for which the inhibition was 8.9%.
For the molecule `COc1ccccc1N1CCN(C(=O)CSCc2ccccc2C)CC1`, the inhibition is 66.4% (active).
On to `Cn1nccc1C(=O)N1CCC(c2nncn2-c2ccccc2)CC1`, for which the inhibition is -1.38%.
Regarding `CN(C(=O)c1ccccn1)C1(C(=O)NC2CCCC2)CCCCC1`, the inhibition is -4%.
With `Cc1ccc(CNC(=O)C2(C)CCCN(S(=O)(=O)c3cc(C)c(C)cc3C)C2)cc1` (stereo not drawn), the inhibition was 52.3% (active).
Next, `O=[N+]([O-])c1ccc(CN2CC(N3CCC(c4ccccc4)CC3)CS2(=O)=O)cc1` (stereo not drawn): 50.1% (active); `O=C(NC1CC2CC1N(C(=O)NCCc1ccccc1)C2)c1cccnc1` (stereo not drawn): 0.1%; `Cc1ccc(C(=O)N2CCC(CCNS(=O)(=O)Cc3ccccc3)CC2)cc1`: 44.2%.
Consider `COc1cccc(NC(=O)C2(c3ccccc3)CCOCC2)c1`, for which the inhibition is 1.7%.
As to `COc1cccc(C(=O)Nc2c3c(nn2-c2ccc(Cl)cc2)CSC3)c1`, the inhibition is 41%.
Consider `O=C1CN(C(=O)c2ccccc2F)C(c2ccc(F)cc2)c2cc(F)ccc2N1` (stereo not drawn), for which the inhibition is -4%.
Next, `CC1C(=O)N(c2ccc(Br)cc2)CCN1C(=O)C1CCCC1` (stereo not drawn): -6.1%; `Cc1ccsc1C1N(c2ccc(Cl)c(Cl)c2)C(=O)C2CCCN21` (stereo not drawn): 96.1% (active); `O=[N+]([O-])c1cccc(C=Nc2ccc3nc(-c4cccc(F)c4)oc3c2)c1O`: 1%.
Turning to `O=C(CSc1nccn1-c1ccccc1)Nc1ccccc1C(F)(F)F`, the inhibition was 18%.
Next, `CC(C)SCC(=O)Nc1nc(CC(=O)O)cs1`: 1.9%; `COc1ccccc1-c1nc(C2CCN(C(=O)c3cc4cc(Cl)ccc4[nH]3)CC2)no1`: 80.8% (active).
The figure for `C=CCN(CC=C)S(=O)(=O)c1ccc(C(=O)Nc2c(C(N)=O)oc3ccccc23)cc1` is 15.2%; for `Cc1cc(C2CCCN2C(=O)c2ccn(C)n2)no1` (stereo not drawn) it is -4.24%; for `CC1(C)CC(=O)C2=C(C1)Nc1ccccc1NC2c1ccc(Br)cc1` (stereo not drawn) it is 3.9%.
With `c1ccc(CN=C2Nc3ccccc3NC23CCCNC3)cc1` (stereo not drawn), the inhibition is 25.7%.
`COc1ccc(C2CC(=O)C3=C(C2)Nc2ccccc2NC3c2cc(F)ccc2F)cc1` (stereo not drawn): the inhibition was 23%.
In the case of `O=C(COc1ccc([N+](=O)[O-])cc1)c1ccc(O)cc1O`, the inhibition is 2.4%.

The values are drawn from PubChem BioAssay AID1671202 (University of Kansas High Throughput Screening Laboratory, 2021).
